Test results taken from PubChem BioAssay (Tox21).
Results filed as inconclusive are left out. Entries that show only a call come without a potency. Active and inactive are the calls of the source. Unless noted, calls come from the whole dose curve; as a rule, active = well fitted curve in the direction sought with a large enough effect in the repeat runs; inconclusive = weak or mixed curves; inactive = no such curve, though single readings can be large; an effect the other way counts as inactive or inconclusive.

Assays:
[1] = qHTS assay to identify small molecule antagonists of the glucocorticoid receptor (GR) signaling pathway - cell viability counter screen (AID 720693); note: nearly all actives have a fitted effect of over 55% in size; note: potency is the fitted concentration of half-maximal effect
[2] = qHTS assay for identifying genotoxic compounds that show differential cytotoxicity against isogenic chicken DT40 cell lines with known DNA damage response pathways - wild type cell line (AID 743012); note: nearly all actives have a fitted effect of over 60% in size; note: potency is the fitted concentration of half-maximal effect
Outline: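 Parental DNA repair-proficient DT40 cells, 300 per well, were pre-incubated ~0.5 h at 37 C/5% CO2, pin-dosed with compounds in DMSO, then incubated 40 h. Viability was read as CellTiter-Glo luminescence after 30 min at room temperature.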

[3] = qHTS assay for identifying genotoxic compounds that show differential cytotoxicity against isogenic chicken DT40 cell lines with known DNA damage response pathways - Rev3 mutant cell line (AID 743014); note: nearly all actives have a fitted effect of over 55% in size; note: potency is the fitted concentration of half-maximal effect
[4] = qHTS assay for identifying genotoxic compounds that show differential cytotoxicity against isogenic chicken DT40 cell lines with known DNA damage response pathways - Rad54/Ku70 mutant cell line (AID 743015); note: nearly all actives have a fitted effect of over 60% in size; note: potency is the fitted concentration of half-maximal effect
[5] = qHTS assay to identify small molecule antagonists of the androgen receptor (AR) signaling pathway - cell viability counter screen (AID 743033; note: nearly all actives have a fitted effect of over 45% in size)
[6] = qHTS assay to identify small molecule antagonists of the androgen receptor (AR) signaling pathway using the MDA cell line - cell viability counter screen (AID 743041; note: nearly all actives have a fitted effect of over 45% in size)
Outline: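 MDA-kb2 AR-luc human breast carcinoma cells (MMTV-luciferase, AR/GR responsive) were treated with compounds plus R1881 agonist for 16 h at 37 °C. Viability was read as CellTiter-Fluor fluorescence in the same wells as the reporter assay.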

[7] = qHTS assay to identify small molecule antagonists of the thyroid receptor (TR) signaling pathway - cell viability counter screen (AID 743064); note: nearly all actives have a fitted effect of over 50% in size; note: potency is the fitted concentration of half-maximal effect
Outline: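 Plate GH3.TRE-Luc cells; incubate 4 h at 37 °C; add compound, then T3 to 1 nM final; incubate 23.5 h; add CellTiter-Fluor; incubate 30 min at 37 °C, 5% CO2; read fluorescence.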

[8] = qHTS assay to identify small molecule antagonists of the thyroid receptor (TR) signaling pathway (AID 743065); note: nearly all actives have a fitted effect of over 55% in size; note: potency is the fitted concentration of half-maximal effect
Outline: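 GH3.TRE-Luc rat pituitary cells carrying two TR response elements driving luciferase were plated for 4 h, given compound plus 1 nM T3 (final), and incubated 23.5 h at 37 C. ONE-Glo luminescence measured reporter inhibition; CellTiter-Fluor fluorescence tracked cytotoxicity.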

[9] = test system: thyroid hormone receptor (rat, GH3 cells); assay: qHTS assay to identify small molecule agonists of the thyroid receptor (TR) signaling pathway (AID 743066; calls by dose curve)
[10] = target: Estrogen receptor (Homo sapiens) (UniProt P03372); assay: qHTS assay to identify small molecule antagonists of the estrogen receptor alpha (ER-alpha) signaling pathway (AID 743069; active = well fitted curve in the direction sought with a large enough effect in the signal ratio in the repeat runs, not every such curve was filed as active; the % refers to the signal ratio)
Outline: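 HEK293 cells stably carrying an ER-alpha-UAS-bla beta-lactamase reporter were pre-cultured overnight in 2% charcoal-stripped FBS medium. Test compounds in DMSO were added together with 17beta-estradiol for 18 hr at 37C. Read-out was fluorescence after 2 hr with LiveBLAzer B/G FRET substrate at room temperature.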

[11] = target: Estrogen receptor (Homo sapiens) (UniProt P03372); assay: qHTS assay to identify small molecule agonists of the estrogen receptor alpha (ER-alpha) signaling pathway (AID 743075; calls by dose curve)
[12] = target: Estrogen receptor (Homo sapiens) (UniProt P03372); assay: qHTS assay to identify small molecule agonists of the estrogen receptor alpha (ER-alpha) signaling pathway using the BG1 cell line (AID 743079); note: nearly all actives have a fitted effect of over 20% in size; note: potency is the fitted concentration of half-maximal effect
[13] = qHTS assay to identify small molecule antagonists of the estrogen receptor alpha (ER-alpha) signaling pathway using the BG1 cell line (AID 743080; calls by dose curve;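 note: BG1 cells stimulated with 17beta-estradiol alongside compound; series mostly up to about 70 µM; nearly all actives have a fitted effect of over 25% in size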)
Outline: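 Readout is ONE-Glo luminescence, taken 30 min at room temperature after reagent addition, preceded by a CellTiter-Fluor viability read; BG1-Luc-4E2 cells had received compound and 17beta-estradiol for 21.5 h at 37 C.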

[14] = qHTS assay to identify small molecule antagonists of the estrogen receptor alpha (ER-alpha) signaling pathway using the BG1 cell line - cell viability counter screen (AID 743081);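 note: compound given together with 17beta-estradiol as the ER stimulus; series mostly up to about 70 µM; nearly all actives have a fitted effect of over 45% in size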
[15] = target: Aromatase (Homo sapiens) (UniProt P11511); assay: qHTS assay to identify aromatase inhibitors (AID 743083); note: series mostly up to about 70 µM; nearly all actives have a fitted effect of over 55% in size
[16] = qHTS assay to identify small molecule antagonists of the estrogen receptor alpha (ER-alpha) signaling pathway - cell viability counter screen (AID 743074; calls by dose curve; note: nearly all actives have a fitted effect of over 45% in size)

Chain of Estrogen receptor (Homo sapiens) (P03372 whole entry, looked up): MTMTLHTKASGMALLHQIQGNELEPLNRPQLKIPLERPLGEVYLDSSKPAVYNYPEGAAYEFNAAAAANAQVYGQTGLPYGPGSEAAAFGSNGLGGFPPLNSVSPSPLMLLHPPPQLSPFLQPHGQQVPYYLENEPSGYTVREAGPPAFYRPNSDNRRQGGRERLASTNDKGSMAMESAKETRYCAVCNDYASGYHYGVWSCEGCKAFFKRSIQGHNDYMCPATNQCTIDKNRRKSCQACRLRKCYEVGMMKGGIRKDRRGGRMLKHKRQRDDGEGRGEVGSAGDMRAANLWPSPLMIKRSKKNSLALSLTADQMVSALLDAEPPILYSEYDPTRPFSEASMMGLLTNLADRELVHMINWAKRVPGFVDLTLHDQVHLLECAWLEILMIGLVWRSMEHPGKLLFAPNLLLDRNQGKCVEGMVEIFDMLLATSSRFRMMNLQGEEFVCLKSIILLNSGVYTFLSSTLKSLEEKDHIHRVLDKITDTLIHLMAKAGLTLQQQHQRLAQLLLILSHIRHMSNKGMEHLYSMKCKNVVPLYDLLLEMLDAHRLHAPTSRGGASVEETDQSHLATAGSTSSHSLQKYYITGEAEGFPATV
Chain of Aromatase (Homo sapiens) (P11511 whole entry, looked up): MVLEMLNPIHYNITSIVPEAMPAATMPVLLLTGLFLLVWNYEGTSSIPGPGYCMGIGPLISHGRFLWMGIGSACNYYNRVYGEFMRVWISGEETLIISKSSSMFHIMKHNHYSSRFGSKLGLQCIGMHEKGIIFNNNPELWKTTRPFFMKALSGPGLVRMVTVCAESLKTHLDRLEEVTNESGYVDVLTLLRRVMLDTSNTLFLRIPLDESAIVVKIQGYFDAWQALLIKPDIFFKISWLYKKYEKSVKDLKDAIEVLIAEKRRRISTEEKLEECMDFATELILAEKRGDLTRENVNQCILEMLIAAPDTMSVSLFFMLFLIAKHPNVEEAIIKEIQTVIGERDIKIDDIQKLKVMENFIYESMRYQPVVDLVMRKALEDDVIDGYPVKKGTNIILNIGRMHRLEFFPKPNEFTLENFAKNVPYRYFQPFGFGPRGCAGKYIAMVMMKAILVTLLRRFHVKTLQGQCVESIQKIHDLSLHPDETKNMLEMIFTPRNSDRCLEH

Structure (SMILES) | Potency [1] | Potency [2] | Potency [3] | Potency [4] | outcome [5] | outcome [6] | Potency [7] | Potency [8] | Potency [9] | Potency [10] | Potency [11] | Potency [12] | outcome [13] | outcome [14] | outcome [15] | Potency [16]
C=CCOc1c(Br)cc(Br)cc1Br | inactive | inactive | inactive | inactive | inactive | inactive | inactive | inactive | inactive | inactive | inactive | inactive | inactive | inactive | inactive | 
C=CCOc1c(Br)cc(C(C)(C)c2cc(Br)c(OCC=C)c(Br)c2)cc1Br | inactive | inactive | inactive | inactive | inactive | inactive | inactive |  |  | inactive | inactive | inactive | inactive | inactive | inactive | inactive
O=S(=O)(O)CCO | inactive | inactive | inactive | inactive | inactive | inactive | inactive |  | inactive | inactive | inactive | inactive | inactive | inactive | inactive | inactive
C=COCCOCCOC=C | inactive | inactive | inactive | inactive | inactive | inactive | inactive | inactive | inactive |  |  |  |  | inactive | inactive | inactive
Cc1cccc(NC(=S)N(C)C)c1 | inactive | inactive | inactive | inactive | inactive | inactive | inactive | inactive | inactive |  |  |  |  | inactive |  | inactive
CCC(=O)c1ccc(O)cc1 | inactive | inactive | inactive | inactive | inactive | inactive | inactive |  | inactive | inactive | inactive | inactive | inactive | inactive | inactive | inactive
Cc1ccc2c(c1)c1c3n2CCNC3CCC1 (stereo unspecified) | inactive | 11.9 µM (active) | 11.9 µM (active) | 16.8 µM (active) | inactive | inactive | 11.9 µM (active) | 23.7 µM (active) |  |  |  |  |  | inactive | inactive | inactive
C=C(C)C(=O)OC1CC(C)CC(C)(C)C1 (stereo unspecified) | inactive | inactive | inactive | inactive | inactive | inactive | inactive | inactive | inactive |  |  |  |  | inactive | inactive | inactive
CCCCOC(=O)[C@@H](C)Oc1ccc(Oc2ccc(C(F)(F)F)cn2)cc1 | inactive | inactive | inactive | inactive | inactive | inactive | inactive | inactive | inactive |  | inactive | 61.5 µM (active) | inactive | inactive |  | inactive
CCCCCCCCCCCCCCCC(=O)NCCO | inactive | inactive | inactive | inactive | inactive | inactive |  | inactive | inactive |  |  |  |  | inactive | inactive | inactive
CO[Si](CCCCl)(OC)OC | inactive | inactive | inactive | inactive | inactive | inactive | inactive |  | inactive | inactive | inactive | inactive | inactive | inactive | inactive | inactive
O=C(O)C(=O)Nc1cccc(-c2nn[nH]n2)c1 | inactive | inactive | inactive | inactive | inactive | inactive | inactive |  | inactive |  |  |  |  |  | inactive | inactive
Cc1ccc(S(=O)(=O)NC(=O)NC2CCCCCCC2)cc1 | inactive | inactive | inactive | inactive | inactive | inactive | inactive | inactive | inactive |  |  |  |  | inactive | inactive | inactive
BrC/C=C/CBr | inactive | inactive | inactive | inactive | inactive | inactive | inactive | inactive | inactive |  |  |  |  | inactive | inactive | inactive
NC(=O)NNC(N)=O | inactive | inactive | inactive | inactive | inactive | inactive |  | inactive | inactive | inactive | inactive | inactive | inactive | inactive | inactive | inactive
Cc1ccccc1C(=O)N1CC/C(=N\OS(=O)(=O)O)c2ccc(Cl)cc21 | inactive | inactive | inactive | inactive | inactive | inactive | inactive | inactive | inactive | inactive | inactive | inactive | inactive | inactive | inactive | 
COc1cc2c(Nc3ccc(Br)cc3F)ncnc2cc1OCC1CCN(C)CC1 | 23.9 µM (active) | 5.31 µM (active) | 5.96 µM (active) | 6.68 µM (active) | inactive | inactive | 4.73 µM (active) | 5.31 µM (active) |  | inactive |  | inactive |  |  | inactive | 
O=C(c1ccc2c(c1)C(=O)OC2=O)c1ccc2c(c1)C(=O)OC2=O | inactive | inactive | inactive | inactive | inactive | inactive | inactive |  | inactive |  |  |  |  | inactive | inactive | inactive
COc1cc2c3cc1Oc1cc(ccc1O)C[C@@H]1c4c(cc(OC)c(O)c4Oc4ccc(cc4)C[C@@H]3N(C)CC2)CC[N+]1(C)C | inactive | inactive | inactive | inactive | inactive | inactive | inactive | inactive | inactive |  |  |  |  | inactive | inactive | inactive
C1=C\CC/C=C\CC/1 | inactive | inactive | inactive | inactive | inactive | inactive | inactive |  | inactive | inactive | inactive | inactive | inactive | inactive | inactive | inactive
CC1(N)CCC(C(C)(C)N)CC1 (stereo unspecified) | inactive | inactive | inactive | inactive | inactive | inactive |  | inactive | inactive |  |  |  |  | inactive | inactive | inactive
CCCCC(C)C(=O)O (stereo unspecified) | inactive | inactive | inactive | inactive | inactive | inactive | inactive | inactive | inactive |  |  |  |  | inactive | inactive | inactive
